From PubChem BioAssay
Hits are enriched below; roughly 13% of the tested compounds scored in any of these assays.
HCMV antiviral – human cytomegalovirus inhibition; HFF cells, HCMV-luciferase reporter, 72 h; hits give low values; activity change, negative = inhibition, % at 57.5 µM; 410,000 tested, 4.5% active; AID 1259415; in the data active = activity change below about -60%; inconclusive = no clear call, values can overlap the other calls; inactive = above about -39%
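Two-dose cell screen: HFF monolayers treated with compounds and infected with luciferase-expressing HCMV at 1 PFU/cell, 72 h at 37C, then lysed for luciferase measurement.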
Pf growth 48h – P. falciparum growth inhibition at 48 hours (one generation); AID 504832; 310,000 tested, 5.9% active; P. falciparum luciferase growth in erythrocytes, 48 h; Potency, µM (doses to about 28.7 µM), for the others: at the highest dose activity change, negative = inhibition, actives largely listed as inhibitors; also: potency is read from the fitted curve at half-maximal effect
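Luminescence readout; reporter = integrated firefly luciferase in P. falciparum. RBC culture at 2% hematocrit, 0.1% parasitemia final, 37 C/5% CO2; decreased signal taken as growth inhibition.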
HCV inhibitor – blocks hepatitis C virus | Huh7.5.1 HCVcc-Cre infection, luciferase reporter, 44 h | Potency, µM (titrated, usually from 41.8 µM), inactives show top-dose activity change, negative = inhibition, actives largely listed as inhibitors | 340,000 tested, 3.4% active | AID 651820; also: potency is read from the fitted curve at half-maximal effect
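Compounds are dispensed onto cells plated 4 h earlier at 1,000 per well, with HCVcc-Cre virus (about 0.5 moi) added next. Following 44 h of culture, luminescent signal is measured for 15 sec after 15 min with substrate at room temperature.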
Pf growth 96h – P. falciparum growth inhibition at 96 hours. P. falciparum luciferase reporter growth, 96 h. Potency, µM (top dose mostly 28.7 µM), for the others: top-dose activity change, negative = inhibition, actives largely listed as inhibitors. 320,000 tested, 6.9% active; also: potency is read from the fitted curve at half-maximal effect
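Two-generation exposure (96 h) targets delayed-death phenotype. Reporter parasites carrying integrated firefly luciferase, in red cells at 2% hematocrit and 0.05% parasitemia final, kept at 37 C, 5% CO2; luminescence loss indicates inhibition.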
* marks the source's active call; other numbers are inactive results; ? = inconclusive; nt = no result given; [ ] = dose if it differs, or a comment. Unless noted, calls follow the shape of the dose curve; as a rule, active = well fitted inhibition curve with a large enough effect; inconclusive = small, poorly fitted or top-dose-only effect, or another doubt; inactive = no such curve, though single readings can be large or run the other way. % is scaled to controls: 0 for no effect and ±100 for the full control effect.

SMILES	HCMV antiviral	Pf growth 48h	HCV inhibitor	Pf growth 96h
CCN1CCN(Cc2ccc(NC(=O)c3cc(NC(=O)c4nccnc4N)cc(OC)c3)cc2C(F)(F)F)CC1	-1	1.7µM*	-20%[8.37 µM]	1.5µM*
Cc1ccc(C)c(N2CCN(S(=O)(=O)c3ccc4c(c3)CCN4C(=O)CCC(=O)O)CC2)c1	26	nt	9%	?
CCCC[C@@H]1C[C@H]1[C@@H](NC(=O)c1cccs1)c1ccc(Cl)cc1	nt	?	3%[8.37 µM]	9.3µM*
CCOC(=O)C1CCCN(C(=S)NC(=O)/C=C/c2ccc(F)cc2)C1 (configuration not stated)	-82*	?	-15%	1%
O=C(NNC(=S)NCc1ccco1)c1ccc(Cl)s1	11	43%	11%	?
CN1CCN(C(=O)C2=C[C@@H](c3ccc(Br)cc3)C[C@@H](OCc3ccc(CO)cc3)O2)CC1	7	?	-1%	?
CC(=O)Oc1ccc(C(=O)OCC(=O)c2c(N)n(C)c(=O)n(C)c2=O)cc1OC(C)=O	-26	-13%	9%	19%
CCCCCOc1ccc(/C=C/C(=O)Nc2sc(C(C)=O)c(C)c2C(=O)OCC)cc1OC	12	nt	nt	nt
CCOc1cc(C#N)c(NC(=O)c2ccc(OC)c(S(=O)(=O)N3CCN(c4ccccc4)CC3)c2)cc1OCC	-9	nt	nt	nt
CCOC(=O)C1(C)CCN1C(=O)c1ccc(Cl)nc1 (configuration not stated)	9	nt	nt	nt
O=C(CSCc1ccco1)c1ccc(Cl)s1	nt	103%	nt	12µM*
CCOC(=O)N1CCN(C(=O)CC(=O)Nc2ccc3nc4n(c(=O)c3c2)CCCCC4)CC1	51	5.9µM*	-5%	7%
CCC(C)Sc1nc2c(c(=O)[nH]c(=O)n2C)n1Cc1ccccc1Cl (configuration not stated)	-36	12µM*	-16%	?
CCCCNC(=O)C(NC(=O)c1ccc2ccccc2c1)C(=O)c1ccccc1 (configuration not stated)	-64*	nt	nt	nt
Cc1c(NC(=O)c2ccccc2)cc(C(C)C)c(O)c1S(=O)(=O)c1ccc(Cl)cc1	30	nt	nt	nt
COc1ccc2nc(NC(=O)C3CCN(S(=O)(=O)c4cccc5nsnc45)CC3)sc2c1	-75*	?	?	10µM*
CC(C)NCC(O)Cn1c2c(c3ccccc31)CCc1c-2cnn1-c1ccccc1 (configuration not stated)	-103*	2.9µM*	?	?
O=C(/C=C/c1ccc2c(c1)OCO2)c1ccco1	56	34%	4%	6.6µM*
CCOc1ccc(-n2c(Cc3cc(=O)[nH]c(=O)[nH]3)nnc2SCC(=O)NC2CCCC2)cc1	27	nt	-1%	10µM*
Cc1ccc2c(c1)N(S(=O)(=O)c1ccc(CN3C(=O)c4cccnc4C3=O)cc1)CCO2	-9	23%	9%	?
COc1cccc(-c2nn(C)c3sc(C(=O)NCc4ccc(C)cc4)cc23)c1	-29	nt	?	?
CCc1nnc(NC(=O)CSc2nccn2Cc2ccc(Cl)cc2)s1	-8	nt	nt	nt
COc1ccc(Cn2c(CNS(=O)(=O)c3ccc4c(c3)CCCC4)nc3cccnc32)cc1	1	nt	nt	nt
O=C1CN(C(=O)c2ccc(S(=O)(=O)N3CCCC3)cc2)C(c2ccccc2)c2cc(Br)ccc2N1 (configuration not stated)	-31	nt	nt	nt
COc1ccc2[nH]c3c(N4CCc5ccccc5C4)ncnc3c2c1	-88*	?	?	?
SMILES	HCMV antiviral	Pf growth 48h	HCV inhibitor	Pf growth 96h
COc1ccccc1N1CCN(C2CCCN(Cc3cccc(O)c3)C2)CC1 (configuration not stated)	5	?	-15%	1.2µM*
Cc1c(NC(=O)c2c(N)n(-c3ccccc3)c3nc4ccccc4nc23)c(=O)n(-c2ccccc2)n1C	nt	-10%	15%	-2%
CCOC(=O)[C@H]1[C@H]2COc3ccc(Cl)cc3[C@@H]2N2C(=O)CN(Cc3ccc(OC)cc3)C(=O)[C@@]12C	14	7.4µM*	-13%	6.6µM*
Cc1ccc(S(=O)(=O)c2nc(-c3cccc(Br)c3)oc2N2CCCCCC2)cc1	9	nt	nt	nt
COCCNC(=O)CN1C(=O)c2cccnc2Sc2ccccc21	7	nt	nt	nt
Cc1ccccc1NC(=S)NC(C)CCc1ccccc1 (configuration not stated)	-29	?	-26%	13µM*
COc1ccccc1N(C(=O)c1cncc(Br)c1)c1nc(-c2ccc(C)cc2)cs1	-19	?	?	7.4µM*
O=C(CSc1nc(O)c(C/C=C/c2ccccc2)c(=O)[nH]1)Nc1cccc(F)c1	0	nt	nt	nt
CCN(CC(O)Cn1c2ccccc2c2ccccc21)S(=O)(=O)c1ccc(F)cc1 (configuration not stated)	11	nt	?	13µM*
COc1ccc(NC(=O)c2ccc(-n3cncn3)c([N+](=O)[O-])c2)cc1OC	-18	-5%	?	?
O=C(Cc1ccc(-c2ccccc2)cc1)NCCS(=O)(=O)N1CCN(c2ccccc2)CC1	64	nt	nt	nt
O=C(NCc1ccco1)c1ccc2nc3sc4c(c3c(=O)n2c1)CCCC4	nt	-72%	?	1.9µM*
C=CCc1ccccc1OCC(=O)NNC(=S)NCc1ccccc1	-16	37%	15%	10µM*
Cc1ccc(N2C(=O)N(CC(=O)C(C)(C)C)c3ccccc3S2(=O)=O)cc1C	-6	nt	nt	nt
COC(=O)c1ccccc1NC(=O)CCCn1nc(C)c2sc3ccccc3c2c1=O	29	nt	nt	nt
CCCCNC(=O)CN1CCN(c2ccc(NC(=O)c3ccc(OC)cc3)cc2C(=O)O)CC1	9	nt	nt	nt
CCOc1ccc(NC(=O)Cn2cc(C(=O)c3ccc(CC)cc3)c(=O)c3cc4c(cc32)OCO4)cc1	-9	nt	nt	nt
CC(C)CCNC(=O)Cn1c2c(c(-c3ccccc3Cl)cc1=O)CCC2	-80*	nt	-24%	-18%
Cc1cc(C)n(-c2nc(NCCN(C)C)c3c4c(sc3n2)CCCC4)n1	-82*	?	?	-2%
COc1ccc(Cl)cc1NC(=O)Cc1c(F)cccc1Cl	24	?	?	5.9µM*
Cc1oc(-c2cccc(Cl)c2)nc1CN1CCC(C(=O)NCc2ccc(F)cc2)CC1	11	nt	nt	nt
COc1ccc(C(=O)Nc2cccc(-c3nnc(-c4ccco4)o3)c2)cc1	-17	nt	13µM*	nt
COc1ccccc1N1CCN(c2cnccn2)CC1	?	?	13%	13%
COc1ccc(O[C@H]2C=C[C@@H](c3ccccc3)O[C@@H]2CO/N=C(\C)CCN2CCCCc3nc(C)c(C)cc32)cc1	40	1.7µM*	-4%[8.37 µM]	?
Cc1cccc(N(CC(=O)NCCSCc2ccccc2)S(=O)(=O)c2ccccc2)c1C	-13	nt	nt	nt
Cc1ccc(Cl)cc1Nc1nc(-c2sc(NC(=O)c3ccco3)nc2C)cs1	?	?	8.9µM*	9.3µM*
O=C(NCP(=O)(Oc1ccccc1)Oc1ccccc1)OCc1ccccc1	8	nt	nt	nt
Cc1cccc(Nc2ncnc(N)c2[N+](=O)[O-])n1	-79*	14%	11%	?
